# Sampled rows, rich in hits. Any-hit rate of the full collection: about 6.5%.
# Giardia kill = kills Giardia lamblia; Giardia lamblia trophozoite viability; 340,000 tested, 0.15% active; activity change, % at 7.66 µM, hits read low; in the data active = activity change below about -80%; inconclusive = between about -30% and that limit;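 also: parasites exposed to compound for two days anaerobically before the ATP read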
#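 Luminescence from cellular ATP indicates surviving trophozoites (100 cells/well) following 48 hrs anaerobic compound treatment at 37 deg C; signal develops 15-30 min at room temperature.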
# HT1080-NT tox = kills 2HG-producing HT-1080-NT fibrosarcoma cells. HT-1080-NT fibrosarcoma viability, CellTiter-Glo ATP luminescence, 48 h. Potency, µM (highest dose often 46.1 µM), hits mostly cytotoxic. 360,000 tested, 1.6% active;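 also: NT is the 2HG producing partner of a matched IDH1 knockdown line; nearly all actives have a fitted effect of over 55% in size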
#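 HT-1080-NT; 750 cells/well; 5% FBS RPMI; 48 h compound, 37 degrees C; CellTiter-Glo luminescence; curve fitting and curve-class assignment.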
# TGFb inhibitor = blocks TGF-b signaling; 410,000 tested, 1.2% active; Potency, µM (titrated, usually from 46.1 µM), actives largely listed as inhibitors; HepG2 CAGA-GFP TGF-b/SMAD3 reporter, GFP fluorescence, 18 h; TGF-beta stimulated, 500 pg/mL final; also: nearly all actives have a fitted effect of over 65% in size
#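 Cell-based qHTS in HEPG2 carrying a CAGA-GFP Smad reporter; compounds added before 500 pg/mL final TGF-beta, 18 h incubation at 37 degrees C, GFP fluorescence quantified per cell by imaging cytometry.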
# IL1B secr inh = inflammasome signaling inhibition, IL-1 beta readout | activity change, % at 57.5 µM | 360,000 tested, 4.7% active | THP-1 LPS/ATP IL-1B secretion, AlphaLISA, 16 h; hits give low values; in the data active = activity change below about -50%; inconclusive = mostly about -30% to -49%
#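 Secreted IL-1B measured by AlphaLISA bead assay after 16 h compound exposure of THP-1 cells; compounds (final up to 57.5 uM) added 1 h before LPS (250 ng/mL) and ATP (1.25 mM) stimulation; lower signal means less secretion.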
# HT1080 IDH1KD tx = HT-1080 IDH1 knockdown cell toxicity (counter line); HT-1080 IDH1 knockdown viability, ATP luminescence, 48 h; Potency, µM (highest dose often 46.1 µM), most hits filed as cytotoxic; 360,000 tested, 2% active; AID 686971
#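 Cytotoxicity counter-line: IDH1KD HT-1080, 48 h, CellTiter-Glo. Curves classed by r2, magnitude and activity.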
# HepG2 viability = kills HepG2 cells in TGF-b inhibitor counter-screen; HepG2 CAGA-GFP viability, ATP luminescence, 18 h; Potency, µM (doses to about 46.1 µM), usual class: cytotoxic; 410,000 tested, 0.76% active; AID 588856
#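 HepG2 CAGA-GFP cells (1000/well, DMEM with 1% FBS) received compound, then TGF-beta at 500 pg/mL final, and were incubated 18 hours at 37 degrees C. Viability was read by CellTiter-Glo luminescence. Media-only wells were set as complete cell-killing and DMSO as no toxicity.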
# Hits are given with their value; 0 = inactive; ? = inconclusive; - = not tested or not shown; ! = a repeat was not active; [ ] = another dose, or the depositor's remark. Unless noted, calls follow the shape of the dose curve; as a rule, active = well fitted curve in the direction sought with a large enough effect; inconclusive = small, poorly fitted or top-dose-only effect, or another doubt; inactive = no such curve, though single readings can be large; an effect the other way counts as inactive or inconclusive.
SMILES,Giardia kill,HT1080-NT tox,TGFb inhibitor,IL1B secr inh,HT1080 IDH1KD tx,HepG2 viability
Cc1ccc(-n2nc3c(=O)n(CC(=O)NCc4cccs4)nc(C)c3c2C)cc1,0,0,0,0,0,0
O=C1NC[C@H](Cc2ccccc2)N(C[C@@H]2CCCN2C[C@H](Cc2ccccc2)N2C[C@H](Cc3ccccc3)N(CCc3ccccc3)C(=O)C2=O)C1=O,-,?,?,-70,?,0
COc1ccc2cc3cc(C(=O)NCCc4ccc(OC)c(OC)c4)oc3nc2c1,0,0,0,?,0,0
O=C(CSc1nc(Nc2ccccc2)nc(N2CCOCC2)n1)N1CCCC1,0,0,0,-53,0[9.24 µM],0
Cc1ccc(C(=O)NCCc2cc3ccc(C)c(C)c3[nH]c2=O)cc1[N+](=O)[O-],0,0,0,0,0,0
CC(C)C(N)c1csc(NC(=O)Nc2cccc(C(F)(F)F)c2)n1 (stereo unspecified),-,20.6µM,?,?,23.1µM,0
COc1ccc([C@H]2CC(=O)C=C(c3ccc4ccccc4c3)C2)cc1OC,0,0,?,?,0,0
COc1ccccc1NC(=O)Cn1cc(C(=O)c2ccco2)c2ccccc21,0,0,0,-50,0,0
Cc1ccc(NC(=O)N2CCCC2c2cccs2)cc1 (stereo unspecified),0,0,0,0,0,0
CN1CCN(c2ccc(CNC[C@H]3O[C@@H](n4cnc5c(=O)[nH]c(N)nc54)[C@H](O)[C@@H]3O)c(S(C)(=O)=O)c2)CC1,-,0,0,0,0,0
COc1cccc(-c2sc3ccc(OC)cc3c2-c2ccc(OCCN(C)C)cc2)c1,0,?,?,-62,?,14µM
CCN1CCN(C(=O)c2ccc3c(Cl)c4c(nc3c2)CCCC4)CC1,0,0,0,-78.3,0,0
C(=N\N(Cc1ccccc1)c1ccccc1)/c1cccnc1,0,0,?,0,0,0
O=C(CCCCCNc1nc(=S)[nH]c2ccccc12)NCCc1c[nH]c2ccccc12,0,0,0,-78.0,0,0
COc1ccc(NC(=O)CSc2nc(=O)n(CCN(C)C)c3c2CCCC3)cc1,0,0,0,0,0,0
N[C@@H](Cc1ccc(O)c(O)c1)C(=O)O,0,0,0,-107.2,0,0
CCN(CC)C(=O)Oc1ccc2c(=O)c(-c3ccccc3)coc2c1,0,0,0,-54.0,0,0
N#Cc1nc(-c2ccccc2)oc1N1CCN(C(=O)c2ccco2)CC1,0,0,0,0,0,0
O=C(NC1CCCc2ccccc21)c1n[nH]c(=O)c2ccccc12 (stereo unspecified),0,?,0,0,9.2µM,0
CC(=O)c1sc(NC(=O)CCS(=O)(=O)c2ccccc2)nc1C,0,0,18µM,0,?,0
CN(C)CCNc1nc2sc3c(c2c(=O)n1Cc1ccccc1)CCCCC3,0,0,0,-95.7,0,0
CC(C)C[C@H](NC(=O)c1nc[nH]c1C(=O)N[C@@H](CC(C)C)C(=O)OC(C)(C)C)C(=O)OC(C)(C)C,0,?,?,?,?,0
N#C/C(=C\c1cccc([N+](=O)[O-])c1)c1nnc2n1CCCCC2,0,0,0,-91,0,0
O=C(Nc1cccc(NC(=O)c2cccnc2)c1)c1ccccc1,0,0,0,0,0,0
Cc1cccnc1NC(=S)NC(=O)c1cccs1,?,6.31µM,?,0,7.08µM,0
SMILES,Giardia kill,HT1080-NT tox,TGFb inhibitor,IL1B secr inh,HT1080 IDH1KD tx,HepG2 viability
CC[C@H](C)/C=C(C)/C=C/C1=CC2=CC(=O)[C@]3(C)OC(=O)[C@@H](C(C)=O)[C@@H]3C2=CO1,0,0,0,0,?,0
COC(=O)C1=C(C)N(Cc2ccc(OC)c(OC)c2)C(=O)C1,0,0,0,0,0,0
N#CCSc1nnc(SCC#N)s1,0,0,0,-71,0,0
Cc1cc(C(=O)COC(=O)c2ccc(O)cc2)c(C)n1Cc1ccco1,0,0,0,0,0,0
CCC(C)NCCOCCOc1ccc(Cl)c2ccccc12 (stereo unspecified),0,16.4µM,?,-103.7,20.6µM,0
Cc1ccc(C)c(S(=O)(=O)NCC(c2ccco2)S(=O)(=O)c2ccc(F)cc2)c1 (stereo unspecified),-,-,11µM,-,-,0
Cc1nc(CS(=O)c2ccc(Cl)cc2)cc(NCc2ccc(Cl)cc2Cl)n1 (stereo unspecified),0,?,?,-77,?,0
CCc1ccc2oc(C(=O)NCC(c3ccc(Cl)cc3)N3CCOCC3)c(C)c2c1 (stereo unspecified),-,-,0,-,-,0
C/C(=N\NC(=S)NCc1ccccc1)c1ccc(Cl)s1,0,0,0,0,0,0
Cc1cc(C(=O)CN2C(=O)NC3(CCCCC3)C2=O)c(C)n1Cc1ccco1,0,0,0,0,0,0
CC(C)(C)c1ccc(CC(=O)N2CCC2(C)C(=O)NS(=O)(=O)c2ccccc2)cc1 (stereo unspecified),-,0,0,-74,0,0
CN(Cc1ccc(Cl)cc1)C(=O)CCl,0,?,?,-103,16µM,0
COCC(=O)O[C@]1(CCN(C)CCCc2nc3ccccc3[nH]2)CCc2cc(F)ccc2[C@@H]1C(C)C,0,?,12.6µM,0,?,11.2µM
COc1ccc(C2=NN(Cc3c(F)cccc3Cl)C(=O)CC2)cc1,0,0,0,0,0,0
COc1ccc(-c2cc(NC=O)c3ncc(-c4cccc(C(=O)NCCN(C)C)c4)n3c2)cc1,-,?,?,?,?,0
CC(=O)Nc1cccc(NC(=O)c2ccc(C(=O)Nc3cccc(NC(C)=O)c3)nc2)c1,0,0,0,0,0,0
COc1ccc(CCNc2nc(-c3ccccn3)cs2)cc1OC,0,?,0,0,0,0
CCN(CC)CCCN(Cc1cc2ccc(C)c(C)c2[nH]c1=O)C(=O)NC1CCCCC1,0,0,0,-52,0,0
O=C1N[C@@H](c2ccccc2)COC(=O)[C@@H](Cc2ccc(F)cc2)CC/C=C/C[C@H]1CC(=O)N(CCO)Cc1ccccc1,0,?,?,?,?,0
O=C(NCC(c1cccs1)S(=O)(=O)c1cccs1)c1c(F)cccc1F (stereo unspecified),-,-,0,-,-,0
CC1(C)CC(=O)C=C(Nc2ccc(Br)cc2F)C1,0,0,0,-80.8,0,0
CNC(=S)N/N=C1\C(=O)c2cccc3cccc1c23,0,?,?,-98,?,0
O=C(Nc1cccc(S(=O)(=O)C(F)F)c1)c1ccc(S(=O)(=O)N2CCOCC2)cc1,0,0,0,0,0,0
COc1cc(/C=N\NC(=O)c2ccc(-c3ccccc3)cc2)cc(OC)c1O,0,0,0,?,0,0
O=C(CS(=O)c1ccc(C(F)(F)F)cc1[N+](=O)[O-])Oc1ccc(Cl)cc1 (stereo unspecified),0,?,?,-97.5,?,0
CCC(CC)C(=O)c1c[nH]c(C(=O)NCCc2ccccn2)c1,0,?,0,0,0,0
COc1ccc(-c2noc(CCC(=O)NCc3cc(Br)ccc3OC)n2)cc1,0,0,0,-90,0,0
CCCCc1ccc(N/C(N)=N/c2nc(C)cc(C)n2)cc1,0,33µM,?,-,21µM,16µM

# High-throughput results deposited in PubChem by National Center for Advancing Translational Sciences (NCATS).
